# Measurements from the supplement of paper PMC12282887.
# ± gives the standard deviation of the averaged measurements.
# Assays:
# Experiment in all cases: promoter activity interaction Z-score (Lux/OD deviation from empty-vector control); higher = stronger promoter induction by the compound
# [1] = system: E. coli BW25113 acrABp lux reporter
# How it was run: (§1)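 E. coli BW25113 (wild type or marA, soxS or rob deletion) carrying low-copy luxCDABE promoter reporters grew in 40 µl LB Lennox in 384-well plates at 37°C. Each compound was tested at four 1:2 dilutions in biological duplicates. OD600 and luminescence were read every 30 min for 12 h. Areas were taken over 0–8 h (wild type) or 1–9 h (mutants), and wells below 10% of median growth area were removed. The score is the Z-transformed residual of growth-normalised luminescence fitted against the empty-vector control.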
# [2] = system: E. coli BW25113 micFp lux reporter
# How it was run: as §1
# [3] = system: E. coli BW25113 ompFp lux reporter
# How it was run: as §1
# [4] = system: E. coli BW25113 robp lux reporter
# How it was run: as §1
# [5] = system: E. coli BW25113 soxSp lux reporter
# How it was run: as §1
# [6] = system: E. coli BW25113 tolCp lux reporter
# How it was run: as §1
# [7] = 14.6 µg/ml, genetic background: wild type
# [8] = 14.6 µg/ml, genetic background: ΔmarA
# [9] = 14.6 µg/ml, genetic background: Δrob
# [10] = 14.6 µg/ml, genetic background: ΔsoxS
# [11] = 29.3 µg/ml, genetic background: wild type
# [12] = 29.3 µg/ml, genetic background: ΔmarA
# [13] = 29.3 µg/ml, genetic background: Δrob
# [14] = 29.3 µg/ml, genetic background: ΔsoxS
# [15] = 58.6 µg/ml, genetic background: wild type
# [16] = 58.6 µg/ml, genetic background: ΔmarA
# [17] = 58.6 µg/ml, genetic background: Δrob
# [18] = 58.6 µg/ml, genetic background: ΔsoxS
# [19] = 117.2 µg/ml, genetic background: wild type
# [20] = 117.2 µg/ml, genetic background: ΔmarA
# [21] = 117.2 µg/ml, genetic background: Δrob
# [22] = 117.2 µg/ml, genetic background: ΔsoxS
structure (smiles),measurement,setting,value
c1ccc2[nH]ccc2c1 [Indole],promoter activity interaction Z-score,[1]; [7],0.275 ± 0.27
same,promoter activity interaction Z-score,[1]; [8],0.599 ± 0.24
same,promoter activity interaction Z-score,[1]; [9],0.275 ± 0.17
same,promoter activity interaction Z-score,[1]; [10],0.000826 ± 0.08
same,promoter activity interaction Z-score,[1]; [11],0.165 ± 0.071
same,promoter activity interaction Z-score,[1]; [12],0.0409 ± 0.28
same,promoter activity interaction Z-score,[1]; [13],0.281 ± 0.18
same,promoter activity interaction Z-score,[1]; [14],0.463 ± 0.32
same,promoter activity interaction Z-score,[1]; [15],-0.112 ± 0.29
same,promoter activity interaction Z-score,[1]; [16],0.00303 ± 0.77
same,promoter activity interaction Z-score,[1]; [17],-0.21 ± 0.23
same,promoter activity interaction Z-score,[1]; [18],-0.312 ± 0.055
same,promoter activity interaction Z-score,[1]; [19],0.167 ± 0.52
same,promoter activity interaction Z-score,[1]; [20],-0.375 ± 0.025
same,promoter activity interaction Z-score,[1]; [21],-0.278 ± 0.012
same,promoter activity interaction Z-score,[1]; [22],0.0661 ± 0.25
same,promoter activity interaction Z-score,[2]; [7],-0.0516 ± 0.12
same,promoter activity interaction Z-score,[2]; [8],0.0327 ± 0.011
same,promoter activity interaction Z-score,[2]; [9],0.00243 ± 0.044
same,promoter activity interaction Z-score,[2]; [10],0.0247 ± 0.094
same,promoter activity interaction Z-score,[2]; [11],-0.0146 ± 0.021
same,promoter activity interaction Z-score,[2]; [12],-0.0163 ± 0.074
same,promoter activity interaction Z-score,[2]; [13],0.00613 ± 0.19
same,promoter activity interaction Z-score,[2]; [14],0.586 ± 0.069
same,promoter activity interaction Z-score,[2]; [15],0.0628 ± 0.13
same,promoter activity interaction Z-score,[2]; [16],-0.00313 ± 0.016
same,promoter activity interaction Z-score,[2]; [17],-0.138 ± 0.18
same,promoter activity interaction Z-score,[2]; [18],0.204 ± 0.28
same,promoter activity interaction Z-score,[2]; [19],0.516 ± 0.39
same,promoter activity interaction Z-score,[2]; [20],-0.0638 ± 0.0022
same,promoter activity interaction Z-score,[2]; [21],0.0554 ± 0.19
same,promoter activity interaction Z-score,[2]; [22],0.622 ± 0.087
same,promoter activity interaction Z-score,[3]; [7],0.322 ± 0.069
same,promoter activity interaction Z-score,[3]; [8],0.511 ± 0.0093
same,promoter activity interaction Z-score,[3]; [9],0.571 ± 0.51
same,promoter activity interaction Z-score,[3]; [10],0.225 ± 0.49
same,promoter activity interaction Z-score,[3]; [11],0.195 ± 0.09
same,promoter activity interaction Z-score,[3]; [12],0.309 ± 0.31
same,promoter activity interaction Z-score,[3]; [13],0.788 ± 0.39
same,promoter activity interaction Z-score,[3]; [14],0.734 ± 0.24
same,promoter activity interaction Z-score,[3]; [15],0.0808 ± 0.21
same,promoter activity interaction Z-score,[3]; [16],-0.0711 ± 0.22
same,promoter activity interaction Z-score,[3]; [17],-0.121 ± 0.61
same,promoter activity interaction Z-score,[3]; [18],-0.221 ± 0.36
same,promoter activity interaction Z-score,[3]; [19],0.63 ± 0.055
same,promoter activity interaction Z-score,[3]; [20],0.332 ± 0.29
same,promoter activity interaction Z-score,[3]; [21],0.341 ± 0.29
same,promoter activity interaction Z-score,[3]; [22],0.406 ± 0.096
same,promoter activity interaction Z-score,[4]; [7],0.568 ± 0.58
same,promoter activity interaction Z-score,[4]; [8],1.11 ± 0.29
same,promoter activity interaction Z-score,[4]; [9],0.842 ± 0.094
same,promoter activity interaction Z-score,[4]; [10],0.694 ± 0.19
same,promoter activity interaction Z-score,[4]; [11],0.773 ± 0.055
same,promoter activity interaction Z-score,[4]; [12],1.1 ± 0.014
same,promoter activity interaction Z-score,[4]; [13],0.598 ± 0.34
same,promoter activity interaction Z-score,[4]; [14],0.773 ± 0.2
same,promoter activity interaction Z-score,[4]; [15],-0.0581 ± 0.17
same,promoter activity interaction Z-score,[4]; [16],0.148 ± 0.5
same,promoter activity interaction Z-score,[4]; [17],0.569 ± 0.13
same,promoter activity interaction Z-score,[4]; [18],0.0833 ± 0.58
same,promoter activity interaction Z-score,[4]; [19],0.0933 ± 0.09
same,promoter activity interaction Z-score,[4]; [20],0.0401 ± 0.093
same,promoter activity interaction Z-score,[4]; [21],-0.335 ± 0.55
same,promoter activity interaction Z-score,[4]; [22],0.0103 ± 0.36
same,promoter activity interaction Z-score,[5]; [7],0.0112 ± 0.045
same,promoter activity interaction Z-score,[5]; [8],-0.0857 ± 0.076
same,promoter activity interaction Z-score,[5]; [9],-0.0709 ± 0.072
same,promoter activity interaction Z-score,[5]; [10],0.0403 ± 0.38
same,promoter activity interaction Z-score,[5]; [11],-0.034 ± 0.11
same,promoter activity interaction Z-score,[5]; [12],0.0579 ± 0.018
same,promoter activity interaction Z-score,[5]; [13],-0.0043 ± 0.038
same,promoter activity interaction Z-score,[5]; [14],0.238 ± 0.052
same,promoter activity interaction Z-score,[5]; [15],-0.0963 ± 0.0079
same,promoter activity interaction Z-score,[5]; [16],-0.00367 ± 0.068
same,promoter activity interaction Z-score,[5]; [17],-0.169 ± 0.082
same,promoter activity interaction Z-score,[5]; [18],-0.175 ± 0.24
same,promoter activity interaction Z-score,[5]; [19],-0.134 ± 0.044
same,promoter activity interaction Z-score,[5]; [20],-0.1992 ± 0.0019
same,promoter activity interaction Z-score,[5]; [21],-0.22 ± 0.15
same,promoter activity interaction Z-score,[5]; [22],-0.0773 ± 0.035
same,promoter activity interaction Z-score,[6]; [7],0.801 ± 1.5
same,promoter activity interaction Z-score,[6]; [8],0.744 ± 0.49
same,promoter activity interaction Z-score,[6]; [9],-0.506 ± 0.39
same,promoter activity interaction Z-score,[6]; [10],-0.474 ± 0.23
same,promoter activity interaction Z-score,[6]; [11],-0.36 ± 0.35
same,promoter activity interaction Z-score,[6]; [12],0.821 ± 1.3
same,promoter activity interaction Z-score,[6]; [13],0.287 ± 0.068
same,promoter activity interaction Z-score,[6]; [14],2.02 ± 0.35
same,promoter activity interaction Z-score,[6]; [15],-0.246 ± 0.9
same,promoter activity interaction Z-score,[6]; [16],0.0426 ± 0.17
same,promoter activity interaction Z-score,[6]; [17],-0.244 ± 0.44
same,promoter activity interaction Z-score,[6]; [18],1.06 ± 0.6
same,promoter activity interaction Z-score,[6]; [19],-0.0345 ± 0.59
same,promoter activity interaction Z-score,[6]; [20],-0.841 ± 0.13
same,promoter activity interaction Z-score,[6]; [21],-1.12 ± 0.97
same,promoter activity interaction Z-score,[6]; [22],-0.0289 ± 0.16
